This note sets out measurements from PubChem BioAssay (NCI).

Structures are written as SMILES. This is part of a sample that, as a whole, favours compounds with a hit. Of some 83,000 tested, about 20% had one in any assay.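 For each line, cells grew in 96-well plates with the test compound present at a single concentration for 48 hours.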 Unmarked numbers belong to inactive results. Calls of active or inactive are those of the source.

This assay relates to NCI-H522 lung. In words: NCI-60 one-dose screen, 48 h (100 = growth as untreated, 0 = no growth, -100 = all killed). To be noted: 10 µM unless noted. The method, then:
Growth inhibition of the NCI-H522 human Non-Small Cell Lung tumor cell line is measured as a screen for anti-cancer activity. Cells are grown in 96 well plates and exposed to the test compound for 48 hours. Compounds are tested at a single concentration, which is 10^-5 M for most compounds. The reported endpoint is percent growth (GI% or GIPRCNT), where numbers from 0 - 100% represent growth inhibition, and numbers from -100% - 0 represent cell death. For example, a value of 40 represents 60% growth inhibition. A value of 0 means no net growth occurred over the course of the experiment. A value of -40 indicates 40% of cells at the beginning of the experiment died by the end of the experiment. A value of -100 means all cells are dead at the end of the experiment.
NCI-60 Human Tumor Cell Lines Screen was performed using the standard one-dose NCI protocol, which is described in more detail at https://dtp.cancer.gov/discovery_development/nci-60/default.htm.
Compounds with GIPRCNT values below 10 were considered active. Activity score was based on GIPRCNT using the following formula: […]
Score is 0 for GIPRCNT values of 100 or above, 50 for GIPRCNT values of 0, and 100 for GIPRCNT values of -100.
Take `COC(=O)c1ccc(NC2=C(Cl)C(=O)c3nc(C)ccc3C2=O)cc1`: the growth is 59.6%.
For `CCCCc1nc2c(N)nc3ccccc3c2n1Cc1cccc(CN)c1`, the growth was 72.7%.
For the compound `COc1ccc([C@@H]2C(=O)N(c3cc(OC)c(OC)c(OC)c3)[C@H]2c2ccc(OC)c(O)c2)cc1`, the growth is -39.4% (active).
For the compound `O=c1nc(Nc2ccc([N+](=O)[O-])cc2O)sc2ccccc12`, the growth is 14.2%.
On to `CN1CCN(c2ccc(Nc3nc(NCCCNS(=O)(=O)c4ccc(Cl)cc4)c4sccc4n3)cc2)CC1`, for which the growth is -65.8% (active).
As for `COc1ccc2[nH]cc(-c3nn4cc(-c5ccncc5)nc4s3)c2c1`, the growth is 51%.
On to `CCOC(=O)c1c(NCC(=O)Nc2cccc([N+](=O)[O-])c2)sc(C(C)=O)c1C`, for which the growth was -32% (active).
With `CCCCSC1=C(Cl)CN(c2ccc(Cl)cc2)C1=O`, the growth was -4.15% (active).
With `COc1ccc(-c2cc(-c3ccc(N4CCOCC4)cc3)n3c(n2)nc2ccccc23)cc1OC`, the growth was 87.7%.
Next, `CN1c2ccccc2Sc2cc(/C=N/Nc3ccnc4cc(Cl)ccc34)ccc21`: 99.2%; `O=C(CCCCCCNC(=O)C(O)(O)C(F)(F)F)Nc1ncc(-c2ccccc2)s1`: -38.1% (active).
Regarding `CC(C)[C@H]1c2[nH]c3ccccc3c2C[C@H]2C(=O)N(CCCCCCC(=O)NO)CC(=O)N12`, the growth was 42.8%.
Turning to `CCOC(=O)c1ccc(NC2=CC(=O)C(C)=C(C)C2=O)cc1`, the growth was 87.5%.
Turning to `Cc1ccc(OCc2occc2C(=O)N2CCOCC2)cc1`, the growth is 100%.
Turning to `COC(=O)c1cccc(NC2=C(Cl)C(=O)c3nc(C)ccc3C2=O)c1`, the growth was 65.1%.
For the compound `CC(C)C(/C=C/c1[nH]ncc1-c1cc(Cl)ccc1O)N1CCOCC1` (stereo not given), the growth is 95.8%.
For the compound `C#CCN(C)CCCOc1ccc(NCc2ccc(C(=O)NO)cc2)cc1Cl`, the growth was 13.7%.
In the case of `Cc1[nH]c(C(=O)Nc2ccc(C(N)=O)cc2N2CCOC(C)C2)c(Cl)c1Cl` (stereo not given), the growth is 95.1%.
As to `N#Cc1cnc2ccc(-c3cnc4n[nH]nc4c3)cc2c1N1CCc2cc(F)c(Cl)cc21`, the growth is -10.1% (active).
As for `CCNCCOc1ccc(/C(=C(/CC)c2ccc(Cl)cc2)c2ccc(OCCCN(C)C)cc2)cc1`, the growth was -76.7% (active).
On to `COc1cc(C(=O)c2cc(C(C)=O)c3ccc(C)cn23)cc(OC)c1OC`, for which the growth is 38.4%.
For `O=C(CSc1nnc(-c2ccc(Cl)cc2)n1-c1ccccc1)Nc1ccccc1Cl`, the growth is 76.2%.
Turning to `O=C(/C=C/c1ccc(Cl)c(Cl)c1)Nc1ncc(Cc2ccc(Cl)c(Cl)c2)s1`, the growth is 40.4%.
In the case of `CCCCCCOC(=O)c1cc(-c2ccc(F)cc2)nc2ccccc12`, the growth was 82.8%.
Turning to `Cc1ccc(S(=O)(=O)NCCCNc2nc(Nc3ccc(N4CCN(C)CC4)cc3)nc3ccsc23)cc1`, the growth is -5.6% (active).
Next, `CNC(=O)c1cc(-n2ccc3cc(NC(=O)Nc4ccc(N5CCN(C)CC5)c(C(F)(F)F)c4)ccc32)ccn1`: 101%.
Take `COc1ccc2c(c1)c(-c1nn3cc(-c4ccncc4)nc3s1)cn2C`: the growth is 68.9%.
Take `N#Cc1c(-c2ccc(F)cc2)cc(-c2c[nH]c3ccccc23)nc1-c1c[nH]c2ccccc12`: the growth was 97%.
Next, `CCCC/C(=C\c1ccc(O)c(O)c1)C(=O)NC(Cc1ccccc1)C(=O)C(=O)NCCc1ccc(OC)cc1` (stereo not given): 87.7%; `O=C(CCCCCCNC(=O)C(O)(O)C(F)(F)F)Nc1ncc(-c2ccc(Br)cc2)s1`: -44.9% (active); `O=c1c2ccccc2cc2n1CCN=C2c1ccccc1`: 98%.
With `COc1cccc(N2CCN(C3=C(Cl)C(=O)c4ncccc4C3=O)CC2)c1`, the growth is 42.6%.
For `O=C(/C=C/c1cccc(C(F)(F)F)c1)Nc1cccc(C(F)(F)F)c1`, the growth was 33.8%.
Then `Brc1ccc(-c2cc(-c3ccc4c(c3)OC=CO4)n[nH]2)s1`, with 73.8%; and `CC(C)NC(=O)c1cc(-c2ccc(NC(=O)Nc3ccc(F)cc3)cc2)nc2cccnc12`, with 96.8%.
For the compound `NNc1nnc2nc(Nc3ccccc3)nc(Nc3ccc(S(N)(=O)=O)cc3)n12`, the growth was 101%.
Take `O=C(Nc1ccccc1)Nc1nc2ccc([N+](=O)[O-])cc2[nH]1`: the growth was 28.4%.
`NC(=O)n1c(=O)n(-c2cccc(C(F)(F)F)c2)c(=O)c2cc(-c3ccc(F)cc3F)ccc21`: the growth was -11.2% (active).
Regarding `CCC(=C(c1ccc(OCCN2CCCCCC2)cc1)c1ccc(OCCN2CCCCCC2)cc1)c1ccc(Cl)cc1`, the growth was -5.58% (active).
Consider `COc1ccc2c(c1)c(-c1nnc(N)nc1-c1c[nH]c3ccc(F)cc13)cn2C`, for which the growth was 27.2%.
